For part of these data: Measured potencies and affinities stand elsewhere. The source made the active and inactive calls. Unless noted, the rule behind the calls is not given here.
Key:
[1] = antimalarial activity against Dd2 strain (AID 2302;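 active = growth inhibition above 50% at the single 2 µM test dose, taken to imply half-maximal potency below 2 µM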;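 note: 0% = DMSO untreated growth and 100% = chloroquine plus artemisinin killed control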); settings: P. falciparum Dd2 in RBCs, LDH growth readout, 72 h; at 2 µM; stronger effect = higher value
[2] = HepG2 cytotoxicity, primary screen, cytotoxicity control for P. falciparum antimalarial project, cell-based, ATP luminescence (AID 2303;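 active = inhibition above 50%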;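 note: 0% = DMSO wells and 100% = digitonin-killed cells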); settings: HepG2 viability, 24-48 h, at 10 µM, stronger effect = higher value
[3] = molecular target: L-lactate dehydrogenase (Plasmodium falciparum (isolate CDC / Honduras)) (UniProt Q27743); test: PfLDH activity inhibition – cell lysate, 3D7 strain, counter-screen for P. falciparum growth inhibition project (AID 2304);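 note: 0% = vehicle and 100% = reference inhibitor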; settings: P. falciparum 3D7 crude extract, LDH APAD/NBT absorbance; at 2 µM; stronger effect = higher value
[4] = inhibition of 3D7 malaria parasite growth – strain 3D7 (AID 2306);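 note: 0% = DMSO wells and 100% = chloroquine plus artemisinin control wells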; settings: P. falciparum 3D7 erythrocytic growth, LDH absorbance, 72 h; at 2 µM; stronger effect = higher value
[5] = molecular target: Calcium-dependent protein kinase 1 (Plasmodium falciparum (isolate 3D7)) (UniProt P62344); test: PfCDPK1 kinase inhibitors, biochemical, TCAMS library (AID 1159585; cut-off not given, nearly all actives have IC50 up to about 0.98 µM;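 note: inhibitors leave more ATP so luminescence rises with inhibition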); settings: recombinant PfCDPK1, Kinase-Glo ATP depletion luminescence
[6] = molecular target: Plasmodium falciparum protein kinase 6 (PK6, PF3D7_1337100) (UniProt Q8IDW1); test: PfPK6 kinase inhibitors, biochemical, TCAMS library (AID 1159586); settings: recombinant PfPK6, Kinase-Glo ATP depletion luminescence
[7] = molecular target: Protein kinase 7 (PK7), Plasmodium falciparum 3D7 (PF3D7_0213400) (UniProt Q7YTF7); test: inhibition of Plasmodium PK7 catalytic activity – biochemical, TCAMS antimalarial set, Kinase-Glo luminescence (AID 1159587); settings: recombinant PfPK7, Kinase-Glo ATP depletion luminescence
[8] = molecular target: Calcium-dependent protein kinase 4 (Plasmodium falciparum (isolate 3D7)) (UniProt Q8IBS5); test: PfCDPK4 kinase inhibitors, biochemical, TCAMS library (AID 1159588; cut-off not given, nearly all actives have IC50 up to about 0.91 µM); settings: recombinant PfCDPK4, Kinase-Glo ATP depletion luminescence
Sequence of Calcium-dependent protein kinase 4 (Plasmodium falciparum (isolate 3D7)) (Q8IBS5 whole entry, looked up): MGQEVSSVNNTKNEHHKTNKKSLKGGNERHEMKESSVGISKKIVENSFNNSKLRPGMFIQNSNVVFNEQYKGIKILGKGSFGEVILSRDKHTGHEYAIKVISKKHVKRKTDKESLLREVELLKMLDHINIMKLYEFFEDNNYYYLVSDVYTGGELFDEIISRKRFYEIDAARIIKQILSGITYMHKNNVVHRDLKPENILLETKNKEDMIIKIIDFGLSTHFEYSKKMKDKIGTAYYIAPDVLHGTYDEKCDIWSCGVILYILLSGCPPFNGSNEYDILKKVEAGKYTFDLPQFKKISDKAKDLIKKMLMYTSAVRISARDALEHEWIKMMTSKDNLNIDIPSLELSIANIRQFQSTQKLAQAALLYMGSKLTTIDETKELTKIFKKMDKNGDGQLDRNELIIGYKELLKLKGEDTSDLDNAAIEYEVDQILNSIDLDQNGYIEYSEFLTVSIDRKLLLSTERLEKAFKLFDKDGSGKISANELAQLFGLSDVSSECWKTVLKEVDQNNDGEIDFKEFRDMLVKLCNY

Sequence of L-lactate dehydrogenase (Plasmodium falciparum (isolate CDC / Honduras)) (Q27743 whole entry, looked up): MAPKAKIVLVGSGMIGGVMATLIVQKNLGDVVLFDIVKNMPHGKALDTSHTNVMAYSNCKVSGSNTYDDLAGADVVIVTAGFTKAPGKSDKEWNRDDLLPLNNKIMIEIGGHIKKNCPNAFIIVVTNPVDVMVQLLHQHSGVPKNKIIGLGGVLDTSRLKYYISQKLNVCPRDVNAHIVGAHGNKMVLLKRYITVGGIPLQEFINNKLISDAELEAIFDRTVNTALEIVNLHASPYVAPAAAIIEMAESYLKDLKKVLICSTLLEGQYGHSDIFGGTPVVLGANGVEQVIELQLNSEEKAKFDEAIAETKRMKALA
Sequence of Protein kinase 7 (PK7), Plasmodium falciparum 3D7 (PF3D7_0213400) (Q7YTF7 1-343): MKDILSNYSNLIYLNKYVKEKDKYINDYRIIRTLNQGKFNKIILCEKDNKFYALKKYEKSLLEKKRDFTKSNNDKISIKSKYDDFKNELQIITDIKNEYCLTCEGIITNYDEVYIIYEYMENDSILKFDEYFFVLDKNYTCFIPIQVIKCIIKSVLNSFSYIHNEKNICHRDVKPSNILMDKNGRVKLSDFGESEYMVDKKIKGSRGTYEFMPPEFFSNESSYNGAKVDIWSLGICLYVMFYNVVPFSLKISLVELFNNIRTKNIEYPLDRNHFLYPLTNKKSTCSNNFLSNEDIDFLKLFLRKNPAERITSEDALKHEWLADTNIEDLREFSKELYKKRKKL
Sequence of Plasmodium falciparum protein kinase 6 (PK6, PF3D7_1337100) (Q8IDW1 1-305): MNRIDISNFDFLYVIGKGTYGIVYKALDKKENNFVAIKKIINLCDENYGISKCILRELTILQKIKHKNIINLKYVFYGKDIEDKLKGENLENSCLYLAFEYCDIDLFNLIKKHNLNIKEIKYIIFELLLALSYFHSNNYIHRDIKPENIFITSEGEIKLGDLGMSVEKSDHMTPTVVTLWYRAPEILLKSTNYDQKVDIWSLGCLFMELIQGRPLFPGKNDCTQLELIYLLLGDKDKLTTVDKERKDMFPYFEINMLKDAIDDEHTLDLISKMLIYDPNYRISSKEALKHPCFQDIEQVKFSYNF
Sequence of Calcium-dependent protein kinase 1 (Plasmodium falciparum (isolate 3D7)) (P62344 whole entry, looked up): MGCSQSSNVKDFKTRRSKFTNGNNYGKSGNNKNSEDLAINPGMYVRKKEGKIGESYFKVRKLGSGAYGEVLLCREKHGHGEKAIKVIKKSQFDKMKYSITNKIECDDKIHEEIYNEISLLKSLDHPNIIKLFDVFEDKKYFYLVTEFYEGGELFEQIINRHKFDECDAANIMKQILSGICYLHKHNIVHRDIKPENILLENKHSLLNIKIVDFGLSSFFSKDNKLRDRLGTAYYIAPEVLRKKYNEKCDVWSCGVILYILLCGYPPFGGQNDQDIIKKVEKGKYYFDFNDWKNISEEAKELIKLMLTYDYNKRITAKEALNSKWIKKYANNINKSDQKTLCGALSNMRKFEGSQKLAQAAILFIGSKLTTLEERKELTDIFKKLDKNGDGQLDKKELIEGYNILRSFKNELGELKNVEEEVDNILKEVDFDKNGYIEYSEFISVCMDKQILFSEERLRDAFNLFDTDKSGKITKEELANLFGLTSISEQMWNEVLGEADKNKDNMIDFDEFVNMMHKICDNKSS

COc1ccc(CCN(C)CCOc2ccc(NC(=O)c3cc(SC)cc4c(=O)c5ccccc5[nH]c34)cc2)cc1OC
inactive: growth inhibition [1] 44% | inhibition [2] 7% | inhibition [3] 0% | outcome [5] | outcome [6] | outcome [7] | outcome [8]
active: growth inhibition [4] 87%

CC(=O)Nc1cccc(NC(=O)CSc2ccc(-c3nc4ccccc4[nH]3)cn2)c1
inactive: inhibition [2] 22% | inhibition [3] -4% | outcome [5] | outcome [6] | outcome [7] | outcome [8]
active: growth inhibition [1] 73% | growth inhibition [4] 97%

Cc1ccc2nc(C)cc(NN=Cc3ccccc3F)c2c1
active: growth inhibition [1] 100% | growth inhibition [4] 97%
inactive: inhibition [2] 36% | inhibition [3] -3% | outcome [5] | outcome [6] | outcome [7] | outcome [8]

Cn1c2ccccc2c2c3ccccc3c(CNC(CO)(CO)CO)cc21
inactive: inhibition [3] -1% | outcome [5] | outcome [6] | outcome [7] | outcome [8]
active: growth inhibition [1] 78% | inhibition [2] 67% | growth inhibition [4] 96%

COc1ccc(C=NNc2cc(C)nc3ccc(C)cc23)c2ccccc12
active: growth inhibition [1] 55% | growth inhibition [4] 94%
inactive: inhibition [2] 28% | inhibition [3] 4% | outcome [5] | outcome [6] | outcome [7] | outcome [8]

O=S(=O)(NCCN1CCCC1)c1cccc(-c2cccc(CNCc3ccccc3)c2)c1
active: growth inhibition [1] 73% | growth inhibition [4] 97%
inactive: inhibition [2] 32% | inhibition [3] -7% | outcome [5] | outcome [6] | outcome [7] | outcome [8]

O=C(NCCNc1ccnc(Nc2ccc(F)cc2)n1)Nc1ccc2c(c1)OCO2
inactive: growth inhibition [1] 3% | inhibition [2] 15% | inhibition [3] 0% | outcome [5] | outcome [6] | outcome [7] | outcome [8]
active: growth inhibition [4] 97%

CCN1CCCC1CN(Cc1ccc(-c2ccc(C(F)(F)F)cc2)cc1)C(=O)Cn1c(CCc2cccc(F)c2F)nc(=O)c2ccccc21 (configuration not stated)
active: growth inhibition [1] 51% | growth inhibition [4] 94%
inactive: inhibition [2] 40% | inhibition [3] 2% | outcome [5] | outcome [6] | outcome [7] | outcome [8]

Cc1cccc(CC(N)=NCCCCCCN=C(N)Cc2cccc(C)c2)c1
active: growth inhibition [1] 97% | growth inhibition [4] 97%
inactive: inhibition [2] 12% | inhibition [3] 3% | outcome [5] | outcome [6] | outcome [7] | outcome [8]

CC(C)(C)c1nn(-c2ccccc2)c2[nH]c(=O)c(CNC3CCCCC3)cc12
inactive: inhibition [2] 6% | inhibition [3] 3% | outcome [5] | outcome [6] | outcome [7] | outcome [8]
active: growth inhibition [1] 76% | growth inhibition [4] 83%

CC(C)(C)OC(=O)Cn1cnc2cc(NC(=O)c3cc([N+](=O)[O-])cc([N+](=O)[O-])c3)ccc21
active: growth inhibition [1] 97% | growth inhibition [4] 100%
inactive: inhibition [2] 11% | inhibition [3] 5% | outcome [5] | outcome [6] | outcome [7] | outcome [8]

O=C(Nc1cccc(CN2CCCN(CCc3ccccc3)CC2)c1)c1cc2ccccc2s1
active: growth inhibition [4] 93%
inactive: growth inhibition [1] 39% | inhibition [2] 37% | inhibition [3] 4% | outcome [5] | outcome [6] | outcome [7] | outcome [8]

CCN(CC)CCNC(=O)c1ccc(NC(=O)c2cc3c(C)nn(-c4ccc(Cl)cc4)c3s2)cc1
inactive: inhibition [2] 24% | inhibition [3] -2% | outcome [5] | outcome [6] | outcome [7] | outcome [8]
active: growth inhibition [1] 78% | growth inhibition [4] 95%

O=C1COC2(CN1CC1CCN(Cc3ccc(O)c(Cl)c3)C1)c1ccccc1-c1ccccc12 (configuration not stated)
active: growth inhibition [1] 50% | growth inhibition [4] 93%
inactive: inhibition [2] 6% | inhibition [3] 1% | outcome [5] | outcome [6] | outcome [7] | outcome [8]

CCOc1c(CNCCCNc2cc(=O)c3ccccc3[nH]2)cc(I)cc1OC
inactive: growth inhibition [1] 6% | inhibition [2] -4% | inhibition [3] 2% | outcome [5] | outcome [6] | outcome [7] | outcome [8]
active: growth inhibition [4] 91%

COc1ccc2nccc([C@@H](O)CN3CCC(NCc4nc5ccccc5s4)CC3)c2c1
inactive: growth inhibition [1] 5% | inhibition [2] 8% | inhibition [3] -3% | outcome [5] | outcome [6] | outcome [7] | outcome [8]
active: growth inhibition [4] 93%

CC(C)(C)COC(=O)c1ccc(NC(=O)N[C@@H](Cc2ccc(O)cc2)C(=O)NC2CCN(Cc3ccc(O)cc3)C2)cc1 (some centres not stated)
active: growth inhibition [4] 94%
inactive: growth inhibition [1] 21% | inhibition [2] 3% | inhibition [3] -1% | outcome [5] | outcome [6] | outcome [7] | outcome [8]

CC1(C)N=C(N)N=C(N)N1OCc1cccc2c1ccc1ccccc12
inactive: inhibition [3] 4% | outcome [5] | outcome [6] | outcome [7] | outcome [8]
active: growth inhibition [1] 97% | inhibition [2] 63% | growth inhibition [4] 95%

CS(=O)(=O)CCCNCc1ccc(-c2cc3c(Nc4ccc(OCc5ccccc5)cc4)ncnc3cn2)o1
inactive: growth inhibition [1] 16% | inhibition [2] 10% | inhibition [3] -8% | outcome [5] | outcome [6] | outcome [7] | outcome [8]
active: growth inhibition [4] 87%

O[C@@H](c1ccccc1)[C@@H]1CN(CCC2C[C@@H]3CC[C@H]2C3)CC[C@@]1(O)c1ccccc1 (some centres not stated)
active: growth inhibition [1] 99% | growth inhibition [4] 97%
inactive: inhibition [2] -1% | inhibition [3] -2% | outcome [5] | outcome [6] | outcome [7] | outcome [8]

COc1ccc2ncc(F)c(CCN3C[C@@H]4CCC[C@]4(CNCc4ccc5c(n4)NC(=O)CS5)C3)c2n1
inactive: growth inhibition [1] 28% | inhibition [2] 18% | inhibition [3] 2% | outcome [5] | outcome [6] | outcome [7] | outcome [8]
active: growth inhibition [4] 87%

Cc1cc(NCCc2cccc(F)c2)nc(/N=C(\N)Nc2cccc(C(F)(F)F)c2)n1
active: growth inhibition [1] 99% | growth inhibition [4] 102%
inactive: inhibition [2] 42% | inhibition [3] -1% | outcome [5] | outcome [6] | outcome [7] | outcome [8]

Cn1c(CN2CCC(N3CCc4cc(NC(=O)c5ccco5)ccc43)C2)cc2ccccc21 (configuration not stated)
active: growth inhibition [1] 92% | growth inhibition [4] 91%
inactive: inhibition [2] -1% | inhibition [3] -3% | outcome [5] | outcome [6] | outcome [7] | outcome [8]

Clc1nc2ccccn2c1C=Cc1ccc2ccccc2n1
active: growth inhibition [1] 75% | growth inhibition [4] 86%
inactive: inhibition [2] -31% | inhibition [3] -6% | outcome [5] | outcome [6] | outcome [7] | outcome [8]

Cc1cc(CNCCCCCCCNCc2ccc(-c3ccccc3)cc2)ccc1O
inactive: growth inhibition [1] 6% | inhibition [2] 49% | inhibition [3] -2% | outcome [5] | outcome [6] | outcome [7] | outcome [8]
active: growth inhibition [4] 97%

COc1cc2ccccc2cc1CCNCCCCNCCc1cc2ccccc2cc1OC
inactive: growth inhibition [1] 38% | inhibition [3] 2% | outcome [5] | outcome [6] | outcome [7] | outcome [8]
active: inhibition [2] 100% | growth inhibition [4] 99%

NC1=NC2(CCCC2)C(c2ccc(Cl)c(Cl)c2)C(N)=N1 (configuration not stated)
inactive: growth inhibition [1] 3% | inhibition [2] 7% | inhibition [3] -1% | outcome [5] | outcome [6] | outcome [7] | outcome [8]
active: growth inhibition [4] 92%

Cc1cc(-c2ccc3c(c2)CCN(CCC2CCC(NC(=O)/C=C/c4ccccc4F)CC2)CC3)on1 (configuration not stated)
active: growth inhibition [4] 94%
inactive: growth inhibition [1] 13% | inhibition [2] 26% | inhibition [3] -4% | outcome [5] | outcome [6] | outcome [7] | outcome [8]

CCOC(=O)c1ccc(NC(=O)Nc2cccc(-c3cccc(-c4nc5c(C)cccc5[nH]4)c3)c2)cc1
inactive: inhibition [2] 37% | inhibition [3] 0% | outcome [5] | outcome [6] | outcome [7] | outcome [8]
active: growth inhibition [1] 99% | growth inhibition [4] 100%

O=C(Nc1cccc(-c2cc3ccccc3[nH]2)c1)C1CCN(Cc2ccccc2O)CC1
active: growth inhibition [4] 95%
inactive: growth inhibition [1] 25% | inhibition [2] 34% | inhibition [3] -1% | outcome [5] | outcome [6] | outcome [7] | outcome [8]

CN1CCCN(Cc2ccc(-c3cccc(NC(=O)c4cccc(C#N)c4)c3)cc2)CC1
active: growth inhibition [1] 64% | growth inhibition [4] 101%
inactive: inhibition [2] 17% | inhibition [3] -2% | outcome [5] | outcome [6] | outcome [7] | outcome [8]

COc1ccc(CC2(CO)CCN(Cc3ccc(O)c(Cl)c3)CC2)cc1
active: growth inhibition [4] 98%
inactive: growth inhibition [1] 14% | inhibition [2] -6% | inhibition [3] -2% | outcome [5] | outcome [6] | outcome [7] | outcome [8]

O=C(C=Cc1ccc(F)cc1)NC1CCC(CCN2CCc3ccc(-c4cnccn4)cc3CC2)CC1 (configuration not stated)
inactive: inhibition [2] 32% | inhibition [3] 1% | outcome [5] | outcome [6] | outcome [7] | outcome [8]
active: growth inhibition [1] 65% | growth inhibition [4] 99%

COc1cc(OC)c2c(c1Cl)O[C@]1(C2=O)C(=O)C(Cc2ccccc2)(Cc2ccccc2)C(=O)C[C@H]1C
inactive: growth inhibition [1] 45% | inhibition [2] -12% | inhibition [3] -3% | outcome [5] | outcome [6] | outcome [7] | outcome [8]
active: growth inhibition [4] 90%

CCCCCCCCc1[nH]c(C)c(Br)c(=O)c1Br
inactive: inhibition [2] 2% | inhibition [3] 2% | outcome [5] | outcome [6] | outcome [7] | outcome [8]
active: growth inhibition [1] 95% | growth inhibition [4] 96%

CCN(CC)C(=NCCCCCCN=C(/N=C(\N)c1ccc(Cl)cc1)N(CC)CC)/N=C(\N)c1ccc(Cl)cc1
active: growth inhibition [1] 99% | growth inhibition [4] 97%
inactive: inhibition [2] 1% | inhibition [3] 1% | outcome [5] | outcome [6] | outcome [7] | outcome [8]

O=C(Nc1ccc(Cn2nc(Cl)c(N3CCNCC3)cc2=O)cc1)Nc1ccc(-c2ccccc2)cc1
active: inhibition [2] 99% | growth inhibition [4] 97%
inactive: growth inhibition [1] 49% | inhibition [3] -3% | outcome [5] | outcome [6] | outcome [7] | outcome [8]

COc1ccc2[nH]c(C(=O)Nc3ccc4nc(-c5ccccc5)[nH]c4c3)cc2c1
active: inhibition [2] 51% | growth inhibition [4] 96%
inactive: growth inhibition [1] 23% | inhibition [3] -1% | outcome [5] | outcome [6] | outcome [7] | outcome [8]

Cc1[nH]c(C)c(-c2ccc(Nc3ccc(C(F)(F)F)cn3)cc2)c(=O)c1Br
inactive: inhibition [2] 30% | inhibition [3] -2% | outcome [5] | outcome [6] | outcome [7] | outcome [8]
active: growth inhibition [1] 98% | growth inhibition [4] 99%

Source: PubChem BioAssay
